Data from the supplement of paper PMC10127200.
Where a name gives a salt, the structure may show the parent alone.

Assays:
Assay in all cases: Euclidean distance of Cell Painting phenotypic profile (signed KS, 77 features) to DMSO centroid (dimensionless distance); 5 or 10 uM (library dependent); higher = stronger phenotypic change vs DMSO (phenoactivity)
Conditions in all cases: 48 h
786-O = tested on: 786-O
In short: (§1)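 Library compounds were applied at 10 or 5 uM, depending on the library, with 0.1% DMSO final, for 48 h to five cancer lines and a healthy fibroblast line. After staining, cells were imaged confocally at 20X across 9 fields per well, and Harmony extracted 77 features, each scored as a signed Kolmogorov-Smirnov statistic against vehicle wells on the same plate. Phenoactivity is the Euclidean distance between each profile and the median vehicle profile, with profiles first plate-position corrected, correlation-weighted and averaged over replicates at the top dose.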

A549 = tested on: A549
In short: as §1

DU145 = tested on: DU145
In short: as §1

FB = tested on: FB
In short: as §1

HEPG2 = tested on: HEPG2
In short: as §1

OVCAR4 = tested on: OVCAR4
In short: as §1

Structure (SMILES)	Euclidean distance (786-O)	Euclidean distance (A549)	Euclidean distance (DU145)	Euclidean distance (FB)	Euclidean distance (HEPG2)	Euclidean distance (OVCAR4)
NCCOB(c1ccccc1)c1ccccc1 [2-Aminoethyl Diphenylborinate (2-APB)]	1.61	0.835	1	0.968	0.822	1.13
Cc1cc(Cn2cnc3c2CC(C(=O)O)N(C(=O)C(c2ccccc2)c2ccccc2)C3)ccc1N(C)C (stereo not drawn)	0.67	1.03	1.03	1.08	0.529	0.828
N#CC(=C(/N)Sc1ccccc1N)/C(C#N)=C(\N)Sc1ccccc1N	1.54	1.18	0.907	1.57	1.81	1.48
NC(N)=Nc1nc(CSCC/C(N)=N/S(N)(=O)=O)cs1 [Famotidine]	1.72	0.931	1.5	1.11	2.27	1.1
CN1CCC[C@@H]1CCO[C@](C)(c1ccccc1)c1ccc(Cl)cc1 [Clemastine Fumarate]	1.5	1.22	1.59	1.96	2.11	1.18
O=C1[C@H](Cc2ccc(O)cc2)N2C(=O)CCN(C(=O)NCc3ccccc3)[C@H]2CN1Cc1cccc2ccccc12	2.87	2.53	1.39	3.88	1.43	2.09
COc1ccc(-c2nc(N3CCOCC3)c3sc(CN(C)c4ncc(C(=O)NO)cn4)cc3n2)cn1	3.46	4.27	4.25	3.52	4.2	3.25
CC1(C)CCC(c2ccc(Cl)cc2)=C(CN2CCN(c3ccc(C(=O)NS(=O)(=O)c4ccc(N[C@H](CCN5CCOCC5)CSc5ccccc5)c(S(=O)(=O)C(F)(F)F)c4)cc3)CC2)C1 [ABT-263 (Navitoclax)]	1.75	2.22	1.24	1.16	1.25	0.98
CCOc1ccc2c(c1)C(C)=CC(C)(C)N2 [Ethoxyquin]	0.933	1.17	0.847	1.62	0.54	1.95
CN(C)c1ccc(C(=C2C=CC(=[N+](C)C)C=C2)c2ccc(N(C)C)cc2)cc1 [Crystal Violet]	3.55	2.83	3	2.46	3.45	2.56
CC(C)n1cnc2c(NCCc3ccc(O)cc3)nc(-c3csc4ccccc34)nc21 [StemRegenin 1 (SR1)]	0.931	1.13	1.12	1.04	1.04	0.909
Nc1ccc(/N=N/c2ccccc2)c(N)n1 [Phenazopyridine HCl]	1.22	0.654	0.961	1.04	1.07	0.739
CC(C)(F)C[C@H](N[C@@H](c1ccc(-c2ccc(S(C)(=O)=O)cc2)cc1)C(F)(F)F)C(=O)NC1(C#N)CC1 [Odanacatib (MK-0822)]	0.533	2.1	0.7	0.656	1.37	0.985
Cc1c(OCC(F)(F)F)ccnc1C[S@@+]([O-])c1nc2ccccc2[nH]1 [Dexlansoprazole]	0.708	0.614	0.925	1.52	0.629	1.1
Oc1c2ccccc2c2c3c(cccc13)N=N2	1.18	1.08	0.792	0.94	1.13	0.655
COc1cc2ncnc(Nc3ccc(F)c(Cl)c3)c2cc1OCCCN1CCOCC1 [Gefitinib hydrochloride]	1.01	1.23	1.18	0.779	0.482	1.31
CCCCNc1cc(C(=O)O)cc(S(N)(=O)=O)c1Oc1ccccc1 [Bumetanide]	1.24	1.15	1.04	1.5	1.38	1.64
Cc1ccc(C(=O)N(CCCN)[C@@H](c2nc3cc(Cl)ccc3c(=O)n2Cc2ccccc2)C(C)C)cc1	3.64	3.18	4.25	2.49	3.84	3.78
CC(C)(C)C(=O)OCOC(=O)[C@@H]1N2C(=O)[C@@H](/N=C/N3CCCCCC3)[C@H]2SC1(C)C [Pivmecillinam hydrochloride]	1.23	1.69	0.728	0.994	0.59	1.14
C=C[C@](C)(O)CC[C@@H]1[C@@]2(C)CCCC(C)(C)[C@@H]2CC[C@@]1(C)O [Sclareol]	0.617	0.762	0.574	0.717	0.546	1.39
Nc1cc(C(F)(F)F)c(-c2nc(N3CCOCC3)nc(N3CCOCC3)n2)cn1 [Bimiralisib (PQR309)]	2.95	2.83	1.83	4.83	2.44	2.86
COC(=O)N(C)c1c(N)nc(-c2nn(Cc3ccccc3F)c3ncccc23)nc1N [Riociguat (BAY 63-2521)]	1.1	0.74	0.825	1.34	0.598	0.876
O=C(O)CCc1nc(-c2ccccc2)c(-c2ccccc2)o1 [Oxaprozin]	1.01	0.794	0.541	0.987	1.16	1.28
